# Hit rate of the full screen: of about 63,000 compounds, about 1,100 (1.7%) were called active. Only a selection was taken, and actives are over-represented in it overall. Results with a measured potency or affinity are listed apart. Unmarked numbers belong to inactive results. No stated cut-off is given here; in the data, active means cytotoxicity above about 50%; inactive means the rest.
# Experiment: HPDE-C7 pancreatic duct cell viability loss – fluorescence, HTS (AID 430);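 further: cells exposed to compound for 48 hours before viability readout; 0% = vehicle and 100% = reference cytotoxic drug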
# Settings: HPDE-C7 pancreatic duct cells viability, at 10 µM, active compounds read high
row,SMILES,cytotoxicity
1,CCOC(=O)C1=C(CSc2nc3c(cc2C#N)CCC3)OC(N)=C(C#N)C1c1ccccc1 (stereo unspecified),101% (active)
2,COc1cccc(OCc2nnc(SCC(=O)OC3CCCCC3)n2C)c1,-7.5%
3,Cn1c(N)c(C(=O)CSc2nc3ccccc3n2-c2ccccc2)c(=O)n(C)c1=O,106% (active)
4,Cc1noc(C)c1S(=O)(=O)N(CC(=O)N1CCn2c1nc1ccccc12)c1ccc(C(C)C)cc1,8.7%
5,CCOC(=O)CCNC(=O)CNC(=O)OCc1ccccc1,-3.8%
6,Cc1ccc(NC(=O)CN2C(=O)NC(Cc3ccccc3)C2=O)cc1 (stereo unspecified),-48.1%
7,O=C(Nn1cnnc1)c1cc(-c2ccccn2)nc2ccccc12,2.7%
8,CCOc1ccccc1N1CCN(Cc2cccc(OC)c2OC)CC1,-10.5%
9,CC(C)c1ccc(Nc2nc(NCc3ccco3)nc(N3CCOCC3)n2)cc1,27.5%
10,COc1ccccc1N1CC(O)=C(c2nc3ccccc3c(=O)[nH]2)C1=N,26.8%
11,Cc1ccccc1NC(=O)C1CCCN(S(=O)(=O)c2cnc[nH]2)C1 (stereo unspecified),-5.3%
12,CCOC(=O)N1CCN(C(=O)CSc2nnc(-c3cccc(OC)c3)o2)CC1,-7.7%
13,O=C(CCN1CCc2ccccc21)c1ccc2c(c1)OCCO2,1.9%
14,O=C(NCC(=O)N(Cc1ccc(F)cc1)C(C(=O)NC1CCCC1)c1ccco1)c1ccco1 (stereo unspecified),-8.4%
15,Cc1sc(NC(=O)CSc2nnc(COc3ccccc3)n2C)c(C#N)c1C,4.2%
16,O=C(CSc1nnc(-c2ccc(Cl)cc2)n1Cc1ccco1)c1cccs1,-6.2%
17,CC[C@]1(O)CC2CN(CCc3c([nH]c4ccccc34)[C@@](C(=O)OC)(c3cc4c(cc3OC)N(C=O)[C@H]3[C@@](O)(C(=O)OC)[C@H](OC(C)=O)[C@]5(CC)C=CCN6CC[C@]43[C@@H]65)C2)C1 (stereo partly specified),66.3% (active)
18,c1ccc(-c2oc3ncnc(NCCCN4CCOCC4)c3c2-c2ccccc2)cc1,48.6%
19,CCn1c(=O)cc(SCC(=O)NCc2ccco2)c2ccccc21,62.1% (active)
20,C=CCOC(=O)C1=C(C)OC(N)=C(C#N)C1c1ccccc1F (stereo unspecified),6.1%
21,O=C(c1cc(F)c(F)cc1Cl)N1CCCCC1,-3%
22,COC(=O)CN1C(=O)CC(C)(C)S(=O)c2ccccc21 (stereo unspecified),-9.1%
23,COc1ccc(C2CC(C(F)(F)F)n3nc(C(=O)Nc4ccc5c(c4)OCO5)cc3N2)cc1 (stereo unspecified),-7%
24,O=C1CC(c2ccco2)CC2=C1C1c3ccccc3C(=O)N1c1ccccc1N2 (stereo unspecified),64.9% (active)

row,SMILES,cytotoxicity
1,CCOc1cc(Br)c(C(=O)O)cc1OCC,-2.5%
2,C=CCn1c(SCC(=O)NCc2ccco2)nc2sc3c(c2c1=O)CCCCC3,2.9%
3,S=c1[nH]nc(Cc2c[nH]c3ccccc23)o1,-0.8%
4,FC(F)(F)c1ccc2c(c1)nc1n2CCCC1,-20.5%
5,O=C(NC1CCCC1)C1CC(=O)N(C2CCCCCCC2)C1 (stereo unspecified),-18%
6,CCC1(COC(NC(=O)c2cccnc2)(C(F)(F)F)C(F)(F)F)COC1,-0.9%
7,O=C(c1nn2c(C(F)(F)F)cc(-c3ccco3)nc2c1Br)N1CCCc2ccccc21,51.8% (active)
8,O=C(c1cc(S(=O)(=O)N2CCOCC2)ccc1F)N1CCN(Cc2ccccc2)CC1,-2.7%
9,COc1ccc(-n2nnnc2S(=O)(=O)Cc2ccc(C(=O)O)cc2)cc1,4.8%
10,CCOc1ccc2c(c1)N(C(=O)CN1C(=O)CCC1=O)C(C)(C)C=C2C,-6.5%
11,O=C(Nc1ccc(Oc2ccc(S(=O)(=O)N3CCOCC3)cn2)cc1)c1ccco1,2.4%
12,Cc1ccc(C(=O)C2=C(O)C(=O)N(CCCN3CCOCC3)C23C(=O)N(C)c2ccccc23)o1 (stereo unspecified),-20.1%
13,OCCN(Cc1ccccc1)Cc1cccc(F)c1,-3.2%
14,COc1cc(C(=O)N2CCN(C(=O)c3ccccc3)CC2)cc(OC)c1OC,-2.2%
15,Cc1cc(=O)[nH]c(SC/C=C/c2ccccc2)n1,-13.4%
16,CC1CN(C2CCCCC2)c2nc3c(c(=O)[nH]c(=O)n3C)n2C1 (stereo unspecified),-2%
17,CCOC(=O)N1CCN(C(=O)c2cn(-c3ccc(C)c(C)c3)c(=O)c3ccccc23)CC1,-9.4%
18,Cc1ccc(C(=O)CSC2=C(C#N)C(c3ccco3)C3=C(CCCC3=O)N2)cc1 (stereo unspecified),76.5% (active)
19,COc1cccc(N2CCN(CC(=O)Nc3nnc(-c4ccccc4)s3)CC2)c1,21.2%
20,COc1cccc2[nH]c3c(N4CCN(Cc5ccc6c(c5)OCO6)CC4)ncnc3c12,47.6%
21,Cc1ccc2nc(NCc3ccccc3)[nH]c2c1,70.4% (active)
22,CCOC(=O)c1cnn2c(C)cc(-c3ccc(F)cc3)nc12,-7.6%
23,COCCn1c(SCC(=O)Nc2cccc(C)c2)nnc1C(C)C,1%
24,CCOC(=O)CN(C(=O)CSc1nnc(-c2ccncc2)n1CCCN(C)C)c1ccccc1,-4.8%

row,SMILES,cytotoxicity
1,CN(C)S(=O)(=O)c1cccc(C(=O)OCC(=O)Nc2ccccc2OC(F)F)c1,0.1%
2,CCOC(=O)c1cnc2c(C(=O)OC)cccc2c1NCCN1CCOCC1,-10.4%
3,CCN1CCN(C(c2cccs2)C(C)NC(=O)c2ccccc2)CC1 (stereo unspecified),2.9%
4,O=C(Nc1nc2ccccc2[nH]1)c1ccc(F)cc1,-12.8%
5,O=C(N1CCOCC1)N1CCN(c2ccccn2)CC1,-15.7%
6,CCN(CC)CCNC(=O)Cn1nc(Cc2ccccc2)c2ccccc2c1=O,-4.7%
7,CCOC(=O)c1sc2nc(NC(=O)C3CC3)sc2c1C,16%
8,C=CCn1c(N)c(C(=O)OC(C)(C)C)c2nc3ccccc3nc21,8.7%
9,O=C1N(S(=O)(=O)c2ccccc2F)C(=O)C2(CCCC2)N1S(=O)(=O)c1ccccc1F,-2.1%
10,CCN1CCN(c2ncc(C(=O)Nc3c(F)cc(F)cc3Br)c3ccccc23)CC1,18.4%
11,N#Cc1c(/N=C/c2ccco2)oc(-c2ccccc2)c1-c1ccccc1,70% (active)
12,CCOc1ccc2[nH]c(=O)c(CN(Cc3ccco3)C(=O)c3ccc(Br)cc3)cc2c1,22.7%
13,COC(=O)COc1ccc(S(=O)(=O)NCCC2=CCCCC2)cc1C,-2.4%
14,CCCCn1c(NC(C)=O)c(C#N)c2nc3ccccc3nc21,-2.1%
15,CCCCCn1c(SCCN2CCOCC2)nc2c1c(=O)[nH]c(=O)n2C,5.5%
16,O=C(CCS(=O)(=O)c1ccccc1)Nc1nc2c(s1)COc1ccccc1-2,98.3% (active)
17,CC1(C)Cc2c(c(N3CCOCC3)nc3snc(Br)c23)CO1,5.4%
18,COc1cc(/C=N/n2nnnc2N)ccc1O,3.8%
19,CCn1c(Cc2ccccc2)nnc1SCC(=O)Nc1cc(C)on1,4.4%
20,Cc1ccc(C(=O)CSC2=C(C#N)C(c3ccco3)CC(=O)N2)c(C)c1 (stereo unspecified),-3%
21,Cc1ccc(SC/C(O)=C(\C#N)c2nc3ccccc3n2C)cc1,16.2%
22,CCN(C(C)=O)c1nnc(CSc2nc3ccccc3s2)s1,12.1%
23,O=C(c1ccco1)N1CCN(C(=O)c2cccc3c2C(=O)N(C2CCCCC2)C3)CC1,-10%
24,CNc1sc(C(=O)c2cccs2)c(N)c1-c1nc2ccccc2s1,33.3%

row,SMILES,cytotoxicity
1,CCOc1ccc(S(=O)(=O)Nc2cccnc2)cc1,-3.5%
2,CCOCCCN1CC(C(=O)NCCc2ccccc2)CC1=O (stereo unspecified),-5.3%
3,Cc1ccc(S(=O)(=O)N2CCC(C(=O)Nc3nnc(COc4ccccc4)s3)CC2)cc1,-3.6%
4,CCC(C)SCc1nc2ccccc2[nH]1 (stereo unspecified),-5.4%
5,CN(C)/C=C1/Sc2ccccc2C1=O,-34.3%
6,O=C1c2[nH]nc(-c3ccccc3O)c2C(c2cccc(Cl)c2)N1CC1CCCO1 (stereo unspecified),32.4%
7,Cc1oc2ccc(OC(=O)N3CCOCC3)cc2c1C(=O)OC(C)C,-25.5%
8,OC(COCC1COc2ccccc2O1)CN1CCN(c2ccccn2)CC1 (stereo unspecified),6.2%
9,Cc1cccc2cc3c(N)c(C(=O)N4CCOCC4)sc3nc12,67.6% (active)
10,CCCSc1nnc(Sc2nnnn2-c2ccccc2)s1,81% (active)
11,COc1ccccc1N1CCN(C(=O)Nc2cccc(C)c2)CC1,-2.6%
12,Cc1cc(N2C(=O)C(=O)/C(=C(/O)c3ccc(F)cc3)C2c2cccc(Br)c2)no1 (stereo unspecified),71.5% (active)
13,c1ccc(CSc2nnc(-c3c[nH]c4ccccc34)o2)cc1,-3.6%
14,COc1cc(Br)cc(/C=N/c2ncn[nH]2)c1O,88.6% (active)
15,Cc1[nH]c2ccc(-c3nnc(SCC(=O)c4ccc(F)cc4)o3)cc2c1C,1.7%
16,CCC(=O)Nc1c2c(nn1-c1ccc(C)cc1C)CSC2,-2.4%
17,COc1ccc(-c2noc(CCC(=O)N3CCN(c4cc(C)ccc4C)CC3)n2)cc1,11.6%
18,Cn1c(NCCO)nc2c(c1=O)C1(CCCCC1)Cc1ccccc1-2,8.3%
19,Cc1ccc(S(=O)(=O)N(C)c2nonc2C)cc1,9.7%
20,Cc1ccc(S(=O)(=O)C2(S(=O)(=O)c3ccc(C)cc3)CCCC2)cc1,54.6% (active)
21,O=C1N2CN(C(c3ccccc3)c3ccccc3)CN=C2SC1(CO)CO,-13.8%
22,CC(=O)Nc1cnc2ccccc2n1,-6.4%
23,CCOC(=O)CCn1nc(-c2ccccc2)cc1N,-7.8%
24,O=C(O)c1ccc(S(=O)(=O)c2ccc3c(c2)C(=O)N(CC2CCCO2)C3=O)cc1 (stereo unspecified),-5.6%
